Assay outcomes: PubChem, National Center for Advancing Translational Sciences (NCATS)
Shown are actives, neighbours in structure and some others; about 2.8% of the full set was active somewhere.
HttQ103 aggreg: mutant huntingtin aggregation inhibition | PC12 HttQ103-GFP aggregates, Acumen cytometry, 40 h | Potency, µM (doses to about 46.1 µM), inactives show top-dose activity change, negative = inhibition, hits mostly inhibitors | 220,000 compounds, 1.1% hits | AID 1688; note: % is set by controls: 0 for no effect and ±100 for the full control effect; nearly all actives have a fitted effect of over 60% in size
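Ecdysone-promoter PC12 model expressing HTT exon 1 Q103 fused to GFP, induced by tebufenozide at 100 nM final. Compounds titrated; aggregates sized 1–25 µm scored on a 488 nm laser cytometer.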
TGFb SMAD3 inh: TGF-b pathway inhibition; HepG2 CAGA-GFP TGF-b/SMAD3 reporter, GFP fluorescence, 18 h; TGF-beta stimulated, 500 pg/mL final; Potency, µM (highest dose often 46.1 µM), inactives show at the highest dose activity, negative = inhibition, usual class: inhibitors; 410,000 compounds, 1.2% hits; AID 588855; note: % is set by controls: 0 for no effect and ±100 for the full control effect; nearly all actives have a fitted effect of over 65% in size
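First, reporter cells (HEPG2 CAGA-GFP) rested 2 h at 37 degrees C. Next, compounds were pinned in and TGF-beta added to 500 pg/mL final. After 18 h, GFP was imaged per cell and summed per well.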
HepG2 viability: kills HepG2 cells in TGF-b inhibitor counter-screen; HepG2 CAGA-GFP viability, ATP luminescence, 18 h; Potency, µM (doses to about 46.1 µM), for the others: at the top dose activity change, negative = cytotoxicity, hits mostly cytotoxic; 410,000 compounds, 0.76% hits
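CellTiter-Glo luminescence gave cytotoxicity after 18 hours at 37 degrees C. The cells were HepG2 CAGA-GFP in 1% FBS DMEM, stimulated with 500 pg/mL TGF-beta after compound addition. %Activity was normalised to no-cell wells (complete cell-killing) and DMSO (no toxicity), and curves were fitted and classified.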
ATXN2 expr inh: inhibitors of ATXN2 expression. HEK-293 ATXN2-luciferase reporter, luminescence, 24 h. Potency, µM (top dose mostly 57 µM), for the others: at the top dose activity change, negative = inhibition, hits mostly inhibitors. 360,000 compounds, 0.72% hits; note: % is set by controls: 0 for no effect and ±100 for the full control effect; nearly all actives have a fitted effect of over 55% in size
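ATXN2-luciferase reporter cells (luciferase flanked by upstream and downstream ATXN2 gene portions) were treated 24 h at 37 °C with compounds at up to 57 uM. SteadyGlo luminescence gave expression; GF-AFC fluorescence gave viability.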
HTT cytoprotect: cytoprotection in Huntington HTT-Q103 PC12 cell model; 230,000 compounds, 0.14% hits; PC12 HTT-Q103 induced, cytoprotection, ATP luminescence, 40 h; Potency, µM (doses to about 56.4 µM), without a hit: cytoprotection (ATP increase), usual class: activators; note: % of control where 0% means no effect; nearly all actives have a fitted effect of over 45% in size
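Huntington model: PC12 line, ecdysone-inducible HTTQ103 exon1–GFP, tebufenozide 100 nM. Test articles in a dose series. Endpoint luminescence from cellular ATP.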
S2 tox: cell viability loss in ATXN counter-screen; 400,000 compounds, 0.49% hits; Potency, µM (titrated, usually from 56.7 µM), usual class: cytotoxic; AID 651635; S2 cells (HEK-293 line with an ATXN2-luciferase reporter) viability, CellTiter-Fluor protease fluorescence, 24 h; note: nearly all actives have a fitted effect of over 40% in size
* hit, by the source's call; i = inactive; u = inconclusive; x = not tested or not shown; [ ] = another dose, or the depositor's remark. Calls come from the whole dose curve; as a rule, active = well fitted curve in the direction sought with a large enough effect; inconclusive = small, poorly fitted or top-dose-only effect, or another doubt; inactive = no such curve, though single readings can be large; an effect the other way counts as inactive or inconclusive. Potency is the fitted concentration of half-maximal effect.

SMILES	HttQ103 aggreg	TGFb SMAD3 inh	HepG2 viability	ATXN2 expr inh	HTT cytoprotect	S2 tox
COCC(=O)Nc1cc(Cl)ccc1C	13%	-19%	-1%	-22%	14%	i
CCc1ccc(-c2nc3c(=O)n(C)c(=O)nc-3n(CC)n2)cc1	x	0.89µM*	1.3µM*	x	x	x
Nn1cnnc1SCC(=O)Nc1ccc(C2CCCCC2)cc1	9%	-25%	-4%	42%	-42%[10 µM]	i
CC(C(=O)O)c1ccc2c(c1)[nH]c1ccc(Cl)cc12 (stereo not drawn)	31%	17%	-3%	6%	0.35µM*	i
CC(C)Cc1ccc(C(C)CC2=CCC(CN(C)C)C2=O)cc1 (stereo not drawn)	x	u	7.9µM*	u	x	x
CC[N+]1(C)CCC(O)(/C=C/c2ccccc2)C(C(=O)/C=C/c2ccccc2)C1 (stereo not drawn)	x	4µM*	11µM*	u	x	x
COc1ccc(/C=C/C(=O)c2cc(F)ccc2OC(=O)c2ccc(OC)c(OC)c2)cc1OC	-1%	0%	-30%	x	x	i
Cc1cc(N(C)C)c(C)cc1/C=C/c1ccnc2ccccc12	x	-25%	-42%	x	x	x
COc1cc(=O)n2c(c1C(=O)NC(C)c1ccco1)CCN(C(=O)c1ccccc1SC)CC2 (stereo not drawn)	x	x	x	x	x	i
Fc1ccc(-c2nnc(CN3CCN(c4ncc(C(F)(F)F)cc4Cl)CC3)o2)cc1	13µM*	-10%	-35%	-28%	-18%[0.074 µM]	u
O=C(O)c1ccc(NC(=O)c2ccc(Br)c(S(=O)(=O)N3CCCC3)c2)cc1	x	0%	-2%	13%	x	i
O=C(Nc1nc2c(s1)CCCC2)c1cccs1	-21%	-3%	10µM*	24%	-92%[10 µM]	i
Cc1ccc2c(c1)CCCN2C(=O)c1ccco1	2.5µM*	-9%	-23%	-16%	-17%	i
CCOC(=O)/C=C1\NC(=O)C(C)S1 (stereo not drawn)	4%	12%	4%	0%	-16%[10 µM]	i
O=C1CCCC=C1[C@H](O)CCCCBr	x	x	x	x	-4%[10 µM]	x
O=C(O)c1ccccc1-c1c2cc(I)c(=O)c(I)c-2oc2c(I)c(O)c(I)cc12	x	31%	-13%	-24%	x	4.5µM*
Oc1ccc(C[C@@H]2CNCCN2CCc2cc(C(F)(F)F)cc(C(F)(F)F)c2)cc1	x	u	-93%	20µM*	x	u
CCn1nnnc1Sc1nc(C)nc2scc(-c3ccccc3)c12	x	14%	15%	x	x	x
COc1ccccc1NC(=S)NCCC(c1ccccc1)c1ccccc1	u	13µM*	-14%	x	8%[10 µM]	i
Cc1ccc(C(=O)Nc2nnc(S(=O)(=O)N3c4ccccc4CC3C)s2)cc1 (stereo not drawn)	x	-29%	-24%	9%	x	i
CCc1cc2c(=O)[nH]c(-c3ccccn3)nc2s1	-2%	5µM*	-31%	u	-61%[10 µM]	5.6µM*
O=C(c1ccccc1)c1ccc(OCCCCN2CCCCC2)cc1	7%	0%	-9%	-2%	-4%	i
COc1ccc(-c2ccoc2)cc1C1C2C=CCC(C)C2C(=O)N1Cc1ccccc1 (stereo not drawn)	x	16µM*	-28%	x	x	x
COc1ccc(C(=O)NCCN2Cc3ccccc3OC(c3ccsc3)C2)c(OC)n1 (stereo not drawn)	x	x	x	x	x	i
Cc1cc(C(=O)Nc2ccccc2-c2nc(CNC(=O)C3(C)CCCCC3)c(C)o2)c(C)o1	x	x	x	x	x	i
CCOc1ccc(S(=O)(=O)Nc2ccc3oc(C)c(C(=O)OCCOC)c3c2)cc1	x	u	-17%	-32%	x	u
COc1ccc(C(C[N+](=O)[O-])c2c(-c3ccccc3)cc3ccccn23)c(OC)c1 (stereo not drawn)	u	10µM*	11µM*	0%	18%	i
